Records with an inconclusive call do not appear. Activity calls are given as the source filed them. The call rests on the fitted dose curve; in most records, active means well fitted inhibition curve with a large enough effect; inconclusive means small, poorly fitted or top-dose-only effect; inactive means flat fitted curve, though single readings scatter.
Columns and labels:
[1] = qHTS profiling for inhibitors of Plasmodium falciparum proliferation (AID 504749); further: nearly all actives have a fitted effect of over 60% in size;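 on activity, negative = inhibition: 0% = DMSO vehicle and full inhibition = artemisinin control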; conditions: P. falciparum in erythrocytes, SYBR Green DNA, 72 h, at 28.7 µM (top of the series)
Outline: (§1)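 SYBR Green fluorescence (ex 485 nm, em 535 nm) reports parasite DNA after 72 h compound exposure of infected red cells at 0.3% parasitemia, 2.5% hematocrit; signal normalized to 0.29 uM artemisinin and vehicle wells.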

3D7 = assay: as above; conditions: P. falciparum in erythrocytes, SYBR Green DNA, 72 h; series mostly up to 28.7 µM
Outline: as §1

7G8 = assay: as above; conditions: P. falciparum in erythrocytes, SYBR Green DNA, 72 h; series mostly up to 28.7 µM
Outline: as §1
Potency means the concentration at half of the fitted maximal effect.

C[C@H](N)C(=O)N[C@@H](C)P(=O)(O)O
inactive: activity, negative = inhibition ([1]; parasite line A) 12.4% | activity, negative = inhibition ([1]; parasite line B) 10.4% | Potency (3D7) | Potency (7G8)

C[Si](C)(C)O[Si](C)(C)C
inactive: activity, negative = inhibition ([1]; parasite line A) 4.89% | activity, negative = inhibition ([1]; parasite line B) 10.8% | Potency (3D7) | Potency (7G8)

OCC1(CO)COC(C(Cl)(Cl)Cl)OC1
inactive: activity, negative = inhibition ([1]; parasite line A) 2.06% | activity, negative = inhibition ([1]; parasite line B) 5.66% | Potency (3D7) | Potency (7G8)

CCN(CC)CCOc1ccccc1OC
inactive: activity, negative = inhibition ([1]; parasite line A) -4.79% | activity, negative = inhibition ([1]; parasite line B) -3.67% | Potency (3D7) | Potency (7G8)

CCc1ncnc2cc(OC)c(OC)cc12
inactive: activity, negative = inhibition ([1]; parasite line A) -5.32% | activity, negative = inhibition ([1]; parasite line B) 10.1% | Potency (3D7) | Potency (7G8)

Nc1ncnc2c1ncn2[C@H]1CC[C@@H](CO)O1
inactive: activity, negative = inhibition ([1]; parasite line A) 5.25% | activity, negative = inhibition ([1]; parasite line B) 9.47% | Potency (3D7) | Potency (7G8)

C=CC(=O)O
inactive: activity, negative = inhibition ([1]; parasite line A) 2.32% | activity, negative = inhibition ([1]; parasite line B) 10.1% | Potency (3D7) | Potency (7G8)

NCCO/C=C/[C@H](N)C(=O)O
inactive: activity, negative = inhibition ([1]; parasite line A) 6.56% | activity, negative = inhibition ([1]; parasite line B) 15.6% | Potency (3D7) | Potency (7G8)

O=C(OC1C[C@@H]2CC3C[C@H](C1)N2CC3=O)c1c[nH]c2ccccc12 (some centres not stated)
inactive: activity, negative = inhibition ([1]; parasite line A) -11.9% | activity, negative = inhibition ([1]; parasite line B) -12.9% | Potency (3D7)
active: Potency (7G8) 11.2 µM

CCOC(C)OCC
inactive: activity, negative = inhibition ([1]; parasite line A) -1.66% | activity, negative = inhibition ([1]; parasite line B) -9.74% | Potency (3D7) | Potency (7G8)

CC(C)CCC[C@@H](C)[C@H]1CC[C@H]2[C@@H]3CC[C@@H]4C[C@H](O)CC[C@]4(C)[C@H]3CC[C@]12C
inactive: activity, negative = inhibition ([1]; parasite line A) -5.47% | activity, negative = inhibition ([1]; parasite line B) 5.75% | Potency (3D7) | Potency (7G8)

N=C(N)n1cccn1
inactive: activity, negative = inhibition ([1]; parasite line A) -11.6% | activity, negative = inhibition ([1]; parasite line B) 1.65% | Potency (3D7) | Potency (7G8)

CCCCCCCCCCCC(=O)N(CCO)CCO
inactive: activity, negative = inhibition ([1]; parasite line A) -3.5% | activity, negative = inhibition ([1]; parasite line B) 9.6% | Potency (3D7) | Potency (7G8)

CC1CC(O)CC(C)(C)C1 (configuration not stated)
inactive: activity, negative = inhibition ([1]; parasite line A) -1.2% | activity, negative = inhibition ([1]; parasite line B) 7.51% | Potency (3D7) | Potency (7G8)

NCC[C@H](O)C(=O)N[C@@H]1C[C@H](N)[C@@H](O[C@H]2O[C@H](CN)CC[C@H]2N)[C@H](O)[C@H]1O[C@H]1O[C@H](CO)[C@@H](O)[C@H](N)[C@H]1O
inactive: activity, negative = inhibition ([1]; parasite line A) -7.43% | activity, negative = inhibition ([1]; parasite line B) 9.77% | Potency (3D7) | Potency (7G8)

CCCC(=O)O
inactive: activity, negative = inhibition ([1]; parasite line A) 7.39% | activity, negative = inhibition ([1]; parasite line B) 16.4% | Potency (3D7) | Potency (7G8)

Cc1ccc(C(C)(C)c2ccc(C)cc2)cc1
inactive: activity, negative = inhibition ([1]; parasite line A) 2.11% | activity, negative = inhibition ([1]; parasite line B) -1.44% | Potency (3D7) | Potency (7G8)

CC(C)O
inactive: activity, negative = inhibition ([1]; parasite line A) 2.73% | activity, negative = inhibition ([1]; parasite line B) 13.2% | Potency (3D7) | Potency (7G8)

CC1=CC(=O)NS(=O)(=O)O1
inactive: activity, negative = inhibition ([1]; parasite line A) 0.853% | activity, negative = inhibition ([1]; parasite line B) 6.07% | Potency (3D7) | Potency (7G8)

N[C@H](CC(=O)O)C(=O)O
inactive: activity, negative = inhibition ([1]; parasite line A) 6.17% | activity, negative = inhibition ([1]; parasite line B) 8.93% | Potency (3D7) | Potency (7G8)

O=P(O)(O)OC[C@H](O)CO
inactive: activity, negative = inhibition ([1]; parasite line A) -1.1% | activity, negative = inhibition ([1]; parasite line B) 9.77% | Potency (3D7) | Potency (7G8)

Cc1c(Cl)cccc1Nc1ncccc1C(=O)O
inactive: activity, negative = inhibition ([1]; parasite line A) 15.4% | activity, negative = inhibition ([1]; parasite line B) 7.39% | Potency (3D7) | Potency (7G8)

CC(C)(Oc1ccc(C2CCCc3ccccc32)cc1)C(=O)O (configuration not stated)
inactive: activity, negative = inhibition ([1]; parasite line A) 0.13% | activity, negative = inhibition ([1]; parasite line B) 7.8% | Potency (3D7) | Potency (7G8)

CN(C)CCCSc1ccccc1NC(=O)/C=C/c1ccccc1
inactive: activity, negative = inhibition ([1]; parasite line A) 13.3% | activity, negative = inhibition ([1]; parasite line B) 3.42% | Potency (3D7) | Potency (7G8)

NC(N)=O
inactive: activity, negative = inhibition ([1]; parasite line A) 0.0876% | activity, negative = inhibition ([1]; parasite line B) -2.3% | Potency (3D7) | Potency (7G8)

O=C(O)/C=C/C(=O)Nc1ccc(S(=O)(=O)Nc2nccs2)cc1
inactive: activity, negative = inhibition ([1]; parasite line A) 17.5% | activity, negative = inhibition ([1]; parasite line B) -1.66% | Potency (3D7) | Potency (7G8)

OC[C@H]1O[C@@H]2O[C@H]3[C@H](O)[C@@H](O)[C@@H](O[C@H]4[C@H](O)[C@@H](O)[C@@H](O[C@H]5[C@H](O)[C@@H](O)[C@@H](O[C@H]6[C@H](O)[C@@H](O)[C@@H](O[C@H]7[C@H](O)[C@@H](O)[C@@H](O[C@H]1[C@H](O)[C@H]2O)O[C@@H]7CO)O[C@@H]6CO)O[C@@H]5CO)O[C@@H]4CO)O[C@@H]3CO
inactive: activity, negative = inhibition ([1]; parasite line A) 6.28% | activity, negative = inhibition ([1]; parasite line B) 7.95% | Potency (3D7) | Potency (7G8)

[O]=[Bi][O][Bi]=[O]
inactive: activity, negative = inhibition ([1]; parasite line A) 0.672% | activity, negative = inhibition ([1]; parasite line B) 4.28% | Potency (3D7) | Potency (7G8)

From PubChem BioAssay (NCATS)
